Shown are actives, neighbours in structure and some others; about 4.8% of the full set was active somewhere.
SMARCA2 activ = SMARCA2 function activation, primary screen; actives 1% (n = 370,000); AID 652017; MG213 cells, MMTV-luciferase reporter, dexamethasone, overnight; activation, % at 9.1 µM; in the data active = activation above about 7.8%;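 also: 0% = vehicle wells and 100% = reference activator wells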
hcDAF12 agonist = H. contortus DAF-12 activation, primary screen; HEK293 hcDAF-12 lit1-tk-luc reporter, luminescence; 0% DMSO, 100% Δ7-dafachronic acid; activation, % at 6.8 µM; AID 652067; actives 1.4% (n = 370,000);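 active = activation above the mean of all tested compounds plus 3 SD, cut at about 5.5% in these data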;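 also: 100% = response to 3 µM Δ7-dafachronic acid high control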
DAX1 inh-1 = DAX1 (NR0B1) inhibition, primary screen; HEK293T StAR-luciferase reporter, SF-1/DAX-1 repression relief; inhibition, % at 6.8 µM; actives 1.1% (n = 370,000);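 active = inhibition above the mean over all tested compounds plus 3 SD, cut at about 3.6% in these data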;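 also: 0% = DAX-1 cells with DMSO and 100% = cells lacking DAX-1 with DMSO; higher inhibition means more luminescence from relief of DAX-1 repression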
ssDAF12 agonist = S. stercoralis DAF-12 activation, primary screen | HEK293 ssDAF-12/GRIP1 lit1-tk-luc reporter, luminescence; % of 3 µM dafachronic acid response | activation, % at 6.8 µM | actives 1% (n = 370,000) | AID 652126;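 active = activation above the mean over all tested compounds plus 3 SD, cut at about 0.9% in these data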;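 also: 0% = DMSO-only wells and 100% = 3 µM delta7-dafachronic acid wells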
DAX1 inh-2 = inhibits human nuclear receptor DAX1; HEK293 Gal4-DAX1 luciferase reporter, luminescence; inhibition, % at 6.75 µM; actives 0.99% (n = 340,000); AID 504766;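 active = inhibition above the mean over all tested compounds plus 3 SD, cut at about 4.2% in these data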;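 also: 0% = DAX1-transfected cells with DMSO and 100% = empty-vector control cells with DMSO; inhibition shows as a rise in luminescence from relieved DAX1 repression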
hgDAF-12 ag = activates the H. glycines DAF-12 receptor ligand-binding domain; HEK293 GAL4-hgDAF12 UAS-luciferase reporter, agonist luminescence; normalized to butyrate control; activation, % at 6.8 µM; actives 1.8% (n = 370,000);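 active = activation above a cutoff set at the mean of all screened compounds plus 3 SD, cut at about 10% in these data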;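 also: 0% = DMSO wells and 100% = sodium butyrate wells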
hgDAF12 conf = confirmation of H. glycines DAF-12 agonists | shares compounds with hgDAF-12 ag | HEK293 GAL4-hgDAF12 luciferase reporter, agonist mode; percent of butyrate response | activation, % at 6.8 µM | actives 80% (n = 3,300);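 active = mean activation over triplicate wells above the hit cutoff derived from the earlier primary screen, cut at about 11% in these data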;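 also: 0% = DMSO low control and 100% = 2 mM sodium butyrate high control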
LXR ag 2 = LXR-beta agonism as DAF-12 counter-screen; shares compounds with hgDAF-12 ag; HEK293 Gal4-LXR luciferase reporter, 24 h; activation, % at 6.8 µM; 3,300 tested, under 10 active;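 active = mean activation of the triplicate above a set limit carried over from the primary screen, none filed active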
Target sequence (P55055 whole entry, looked up, the tested form may be a part): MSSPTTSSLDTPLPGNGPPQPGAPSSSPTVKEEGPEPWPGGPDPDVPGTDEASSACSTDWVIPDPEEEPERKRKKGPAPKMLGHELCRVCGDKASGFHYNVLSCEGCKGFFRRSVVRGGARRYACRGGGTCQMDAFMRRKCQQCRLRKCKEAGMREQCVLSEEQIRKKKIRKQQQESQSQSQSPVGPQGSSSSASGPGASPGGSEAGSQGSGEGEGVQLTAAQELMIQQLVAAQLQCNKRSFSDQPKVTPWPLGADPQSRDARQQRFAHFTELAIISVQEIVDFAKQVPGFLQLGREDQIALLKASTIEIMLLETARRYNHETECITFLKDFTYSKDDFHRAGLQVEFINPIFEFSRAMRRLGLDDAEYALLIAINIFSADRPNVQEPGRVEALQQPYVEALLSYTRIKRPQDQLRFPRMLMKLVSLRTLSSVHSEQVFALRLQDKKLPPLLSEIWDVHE
The depositor's hits bear a star; . = no result shown.

SMILES | SMARCA2 activ | hcDAF12 agonist | DAX1 inh-1 | ssDAF12 agonist | DAX1 inh-2 | hgDAF-12 ag | hgDAF12 conf | LXR ag 2
CC(=O)Oc1ccc(-c2csc(Nc3ccccn3)n2)cc1 | -3 | 6 | 3.9* | 0 | 2 | 16* | 14* | 1
O=C(Nc1ccc(SC(F)F)cc1)c1ccc(F)cc1 | 1 | 3 | 3 | 0 | 2 | 14* | 14* | 1
COc1ccc(N2C(=O)C(C)C(Cc3ccc(C)cc3)C2=O)cc1 (stereo not given) | 0 | -2 | 0 | -2 | 4 | -1 | . | .
CCCc1nc2c(sc3nc4c(cc32)COC(C)(C)C4)c(=O)n1Cc1ccco1 | 0 | -1 | -1 | -1 | 0 | -1 | . | .
CC(C)(C)NC(=S)NCCc1ccccc1 | 3 | 5 | 3 | 1 | 3 | 14* | 11* | 0
COc1ccc(C(=O)c2coc3ccc(O)cc23)cc1 | 2 | 5 | 3 | 1 | 2 | 16* | 20* | 1
COc1ccc2c(-c3cc4ccc(OCc5ccc(F)cc5)cc4oc3=O)cc(=O)oc2c1 | -2 | 0 | 0 | -2 | -1 | 1 | . | .
N/C(=N\OC(=O)c1ccc2c(c1)OCO2)c1cccnc1 | 4 | 4 | 2 | 1.1* | 1 | 14* | 11* | 0
O=C(CCSc1ccccn1)Nc1ccc(Br)cc1 | 3 | 2 | 2 | 1.1* | 1 | 14* | 11* | 1
O=S(=O)(c1ccccc1)n1ccc2ccccc21 | -2 | 2 | 0 | 0 | 0 | 0 | . | .
CCOc1ccc2nc(NC(=O)Nc3ccccc3)sc2c1 | 2 | 2 | 2 | -1 | 4.5* | 15* | 16* | 1
C/C(=N\O)c1ccc(N2C(=O)C3CC=C(Cl)CC3C2=O)cc1 (stereo not given) | 7 | 4 | 4 | 0 | 5.0* | 14* | 15* | 1
C/C(=N\NC(=O)c1nn(C)c(C)c1Br)c1cccc(NC(=O)c2ccc(F)cc2)c1 | 2 | 5 | 4.1* | 0 | 3 | 17* | 5 | 0
CC(C)N1CN=C(Nc2nc3ccccc3o2)NC1 | 2 | 0 | 1 | -2 | -1 | 2 | . | .
CCSCC(C)(C)n1[nH]c2ccccc2c1=O | 4 | 0 | 0 | -1 | 0 | 14* | -2 | 0
O=C(CSc1nnc(NC(=O)c2ccccc2Cl)s1)Nc1ccc2c(c1)oc1ccccc12 | 11* | 4 | 2 | 0 | . | 14* | 11* | 0
Brc1ccc(/C=N/Nc2ccccn2)cc1 | 3 | 2 | 2 | 1 | 1 | 15* | 11* | 0
COc1cc(OC)c(C(=O)NCC(c2cccs2)N(C)C)cc1OC (stereo not given) | . | . | . | . | 0 | . | . | .
COC(=O)c1sccc1NC(=O)C1C2C=CC(C2)C1C(=O)O (stereo not given) | -4 | 1 | -1 | -1 | 1 | -1 | . | .
COc1ccc(N2Cc3ccccc3C2)cc1Cl | 0 | 0 | -2 | 0 | 0 | 14* | 6 | 0
C#CCN1CC(COCCCC)Oc2cccc(F)c2S1(=O)=O (stereo not given) | -3 | -1 | 0 | -1 | . | -2 | . | .
CCOc1cc(/C=N/N=C2/NC(=O)C(CC(=O)O)S2)ccc1OCc1ccc(Cl)cc1Cl (stereo not given) | . | . | . | . | 0 | . | . | .
COc1cc(C=O)ccc1OCc1cccc(Br)c1 | 0 | 0 | 0 | -1 | 1 | 14* | 10 | 0
COc1ccc(C(=S)Nc2ccc(N(C)C)cc2)cc1 | 2 | 6 | 4.0* | 1 | 1 | 15* | 15* | 1
COCc1cc(C)nc(SCC(=O)Nc2ccc3c(c2)OCO3)c1C#N | 0 | -3 | -1 | -2 | 1 | 0 | . | .
CC(=O)Nc1cccc(N2CCCC2=O)c1 | 7 | -1 | 0 | -1 | -1 | -2 | . | .
O=C(c1ccc2c(c1)OCO2)N(Cc1ccco1)C1(C(=O)NC2CCCCC2)CCCCC1 | -2 | -1 | -1 | -2 | 1 | 0 | . | .
O=C(N/N=C/c1ccccc1Cl)c1ccncc1 | 0 | -2 | 0 | -1 | 2 | 0 | . | .

Bioassay records: PubChem BioAssay, The Scripps Research Institute Molecular Screening Center
